Here are results for 13 compounds from PubChem BioAssay (NCI).

What all share (test): NCI-60 one-dose screen, 48 h (100 = growth as untreated, 0 = no growth, -100 = all killed)
Conditions in all cases: 10 µM unless noted

In assay [1] the test system is HCT-15 colon.
Assay [2] has as its system HT29 colon.
For assay [3], the system named is SNB-75 CNS.
In assay [4] the test system is SNB-19 CNS.
In assay [5] the test system is U251 CNS.
For assay [6], the system named is PC-3 prostate.
For assay [7], the system named is SK-MEL-5 melanoma.
For assay [8], the system named is UACC-62 melanoma.
The subject of assay [9] is LOX IMVI melanoma.
Assay [10] deals with SK-MEL-28 melanoma.

About 83,000 compounds went through this panel and 20% of them were active in at least one assay; those are over-represented in the sample as a whole.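 Plates (96-well) were seeded with cells, treated with compound at one concentration, and incubated for 48 hours before percent growth was determined.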 Values without a mark were called inactive. Activity calls are given as the source filed them. How the source made its calls: active means growth percent below 10; inactive means the rest.

On to `CCOC(=O)C1=C(C)N=C2SC=C(c3ccccc3)N2[C@H]1c1cn[nH]c1-c1ccc(Cl)cc1`, for which the growth in assay [1] is 24.6%; in assay [2], 36.8%; in assay [3], 73.8%; in assay [4] it was 59.2%; in assay [5], 31.2%; in assay [6] it was 34.7%. Moreover, the growth in assay [7] was 49.7%; in assay [8] it was 36.2%; in [9], 5.54% (active); in assay [10], 75.2%.

For the compound `COC(=O)/C(CCC=C(C)C)=C1\[C@@H](OC(C)=O)C[C@@]2(C)[C@H]1CC(=O)[C@H]1[C@@]3(C)CCC(N4CCCC4)[C@@H](C)[C@@H]3CC[C@@]12C` (stereo not given in full), the growth was 73.4% in [1]; 68.2% in [2]; 99.2% in assay [3]; 107% in [4]; 101% in assay [5]; 89.1% in assay [6]. The growth in assay [7] was 99.2%; in assay [8], 97.6%; in assay [9] it was 101%; in assay [10], 93.6%.

As for `COCCCOc1cc(C[C@@H](C[C@H](N)[C@@H](O)C[C@H](C(=O)NCC(C)(C)C(N)=O)C(C)C)C(C)C)ccc1OC`, the growth in assay [1] is 111%; in [2] it was 106%; in assay [3] it was 88.4%; in assay [4] it was 106%; in assay [5] it was 98.7%; in assay [6], 90.7%. Moreover, the growth in assay [7] is 106%; in [8], 102%; in assay [9], 95%; in assay [10], 104%.

For `COc1cccc(OC)c1Oc1c(-c2nc3ccccc3s2)c(C)nn1-c1ccccc1`, the growth in assay [1] was 51.7%; in assay [2], 71.2%; in assay [3] it was 74.8%; in [4], 92.7%; in [5], 84.8%; in assay [6] it was 51.1%. In addition, the growth in [7] is 73.7%; in assay [8] it was 56.2%; in [9] it was 62.9%; in assay [10] it was 106%.

`CCN(CC)CCOc1nc2c3ccc(Cl)cc3nn2c2ccccc12`: the growth in assay [1] is 4.7% (active); in assay [2] it was 15.2%; in assay [3], 33.5%; in [4], 24.2%; in [5], 16.4%; in [6], 34.1%. In addition, the growth in [7] is 51.3%; in assay [8] it was 9.05% (active); in [9], -47.2% (active); in assay [10], 44.8%.

On to `O=C(Cn1nnc([N+](=O)[O-])n1)c1ccccc1`, for which the growth was 80.5% in assay [1]; 66.4% in [2]; 67.9% in [3]; 116% in assay [4]; 106% in assay [5]; 79.8% in assay [6]. Moreover, the growth is 84.1% in [7], 68.8% in assay [8], 59.6% in assay [9] and 110% in assay [10].

Take `C/C(=C(/c1ccc(Cl)cc1)c1ccc(OCCCN(C)C)cc1)c1ccc(Cl)cc1`: the growth in assay [1] was 50.4%; in assay [2], 16.3%; in [3], 96.4%; in [4] it was 97.3%; in [5], 75.9%; in [6], 84.8%. The growth in [7] was 93.8%; in assay [8] it was 109%; in assay [9], 78.1%; in [10], 99.5%.

Take `O=C1/C(=C/c2ccc(Br)cc2)COc2ccc(O)c(O)c21`: the growth in [1] was 0.349% (active); in assay [2] it was 2.83% (active); in [3] it was 20.4%; in assay [4] it was 6.19% (active); in assay [5], -72.4% (active); in assay [6], -26.3% (active). For the same compound, the growth in assay [7] was 29.8%; in assay [8], -14.2% (active); in assay [9], -91% (active); in [10] it was 22%.

For the compound `O=c1[nH]c(-c2ccc(Cl)cc2)cn1-c1ccc(-n2cc(-c3ccc(Cl)cc3)[nH]c2=O)cc1`, the growth in [1] is 98.8%; in assay [2], 102%; in assay [3], 98.1%; in assay [4], 93.5%; in assay [5] it was 104%; in [6], 77.5%. Further, the growth in assay [7] was 101%; in assay [8] it was 87.5%; in [9] it was 103%; in [10], 101%.

On to `CC(=O)c1cc(-c2ccccc2N)n(-c2ccc3c(c2)OCO3)c1C`, for which the growth in assay [1] was 13.4%; in assay [2] it was 6.88% (active); in assay [3], 22.8%; in assay [4], 18.6%; in assay [5], 14.7%; in assay [6], 30.1%. In addition, the growth in assay [7] was 2.46% (active); in [8], 25.3%; in [9] it was 35.1%; in assay [10], 52.4%.

`CCN(CC)CCN(CCN(CC)CC)c1ccccc1`: the growth is 104% in assay [1]; 102% in [2]; 79.1% in [3]; 87.3% in [4]; 98.2% in assay [5]; 87.4% in assay [6]. Further, the growth in assay [7] was 97.7%; in assay [8] it was 89.4%; in assay [9], 88.7%; in assay [10], 108%.

Regarding `Clc1nn2c(Cn3cnc4c(NCc5ccccc5)ncnc43)nnc2c2ccccc12`, the growth in assay [1] was 25.8%; in assay [2], 56.4%; in [3], 37.1%; in [4], 61.9%; in [5], 34.5%; in [6], 42%. In addition, the growth in assay [7] was 58.6%; in assay [8], 22.4%; in [9], 31.3%; in [10], 46%.

With `CCOC(=O)C1=C(c2ccccc2)N=c2s/c(=C/c3ccc(Br)cc3)c(=O)n2C1c1ccc(O)cc1` (stereo not given), the growth was 82.3% in assay [1]; 87.6% in [2]; 68.7% in assay [3]; 86.7% in assay [4]; 81.1% in assay [5]; 64.1% in assay [6]. For the same compound, the growth in assay [7] was 91.9%; in assay [8], 76.1%; in [9] it was 91.7%; in [10], 92.5%.
